Data: the supplement of paper PMC6555819

What was measured:
Test in all cases: PBM binding z-score (relative to random genomic background probes); higher = stronger binding; sequences stand for … in GC…GCGATTGACAGCGTAGAATGAAGG
[1] = test system: FXR:RXRa (NR concentration 270 nM, RXRa partner concentration 90 nM)
In short: (§1)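 Binding z-scores take random background probes as their reference. They come from custom Agilent 4×180K protein-binding microarrays incubated 1 h with ligand-free nuclear receptor dimers, with antibodies against each partner (one per run) detecting binding. Scanned fluorescence was regression-normalized.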

[2] = test system: LXRa:RXRa (NR concentration 270 nM, RXRa partner concentration 90 nM)
In short: as §1

[3] = test system: LXRa homodimer (NR concentration 270 nM)
In short: as §1

[4] = test system: LXRb:RXRa (NR concentration 270 nM, RXRa partner concentration 90 nM)
In short: as §1

[5] = test system: LXRb homodimer (NR concentration 270 nM)
In short: as §1

[6] = test system: PPARa:RXRa (NR concentration 270 nM, RXRa partner concentration 90 nM)
In short: as §1

[7] = test system: PPARg:RXRa (NR concentration 180 nM, RXRa partner concentration 90 nM)
In short: as §1

[8] = test system: PPARg:RXRa 270nM:90nM, anti-RXR (NR concentration 270 nM, RXRa partner concentration 90 nM)
In short: as §1

[9] = test system: PPARg:RXRa 30nM:10nM, anti-RXR (NR concentration 30 nM, RXRa partner concentration 10 nM)
In short: as §1

[10] = test system: PPARg:RXRa 90nM:30nM, anti-RXR (NR concentration 90 nM, RXRa partner concentration 30 nM)
In short: as §1

[11] = test system: PPARg:RXRa DBDmut IVT, anti-RXR (DBD mutation: RXRa K156A/R161A, NR concentration 270 nM, RXRa partner concentration 90 nM)
In short: as §1

[12] = test system: PPARg:RXRa IVT, anti-PPARg (NR concentration 270 nM, RXRa partner concentration 90 nM)
In short: as §1

[13] = test system: PPARg DBDmut:RXRa IVT, anti-PPARg (DBD mutation: PPARg1 K132A/R137A, NR concentration 270 nM, RXRa partner concentration 90 nM)
In short: as §1

[14] = test system: PPARg DBDmut IVT, anti-PPARg (DBD mutation: PPARg1 K132A/R137A, NR concentration 270 nM)
In short: as §1

[15] = test system: PPARg homodimer (NR concentration 180 nM)
In short: as §1

[16] = test system: PXR:RXRa (NR concentration 270 nM, RXRa partner concentration 90 nM)
In short: as §1

[17] = test system: PXR homodimer (NR concentration 270 nM)
In short: as §1

[18] = test system: RARa:RXR (NR concentration 270 nM, RXRa partner concentration 90 nM)
In short: as §1

[19] = test system: RARa homodimer (NR concentration 270 nM)
In short: as §1

[20] = test system: RARb:RXRa (NR concentration 270 nM, RXRa partner concentration 90 nM)
In short: as §1

Row | Sequence | PBM binding z-score [1] | PBM binding z-score [2] | PBM binding z-score [3] | PBM binding z-score [4] | PBM binding z-score [5] | PBM binding z-score [6] | PBM binding z-score [7] | PBM binding z-score [8] | PBM binding z-score [9] | PBM binding z-score [10] | PBM binding z-score [11] | PBM binding z-score [12] | PBM binding z-score [13] | PBM binding z-score [14] | PBM binding z-score [15] | PBM binding z-score [16] | PBM binding z-score [17] | PBM binding z-score [18] | PBM binding z-score [19] | PBM binding z-score [20]
1 | ACTATTAGTTGACTTAGGACAACCGATACGACGC | 0.502 | 0.291 | 0.606 | 0.299 | 0.989 | 0.0286 | 1.11 | 0.164 | 0.448 | 0.273 | -0.129 | 0.214 | 1.42 | 1.67 | 1.07 | 0.411 | 0.511 | 0.675 | 0.875 | 0.665
2 | ACTAGCAGGCCAGGTTTGGGTCACTCAAACAAAG | -0.191 | -0.164 | -0.504 | 0.269 | -0.651 | 0.985 | -0.123 | 0.025 | -0.537 | -0.199 | -0.173 | 0.446 | -0.511 | -0.687 | 0.235 | 0.351 | -0.166 | 1.17 | -0.279 | 1.32
3 | AGAATGAGGTTATTAAGATCAGGGATTTGCGGTC | 1.64 | 1.59 | 0.335 | 1.29 | 0.376 | 2.39 | 1.5 | 1.92 | 0.623 | 1.21 | 3.56 | 2.51 | 1.03 | 0.211 | 0.911 | 1.23 | 0.655 | 1.64 | 0.863 | 1.37
4 | TAGCCTAGGTCATTCAGGAGCCAGTATAGAAAGC | 4.36 | 3.63 | 0.522 | 2.42 | 0.687 | 3.57 | 1.84 | 2.24 | 0.638 | 1.63 | 1.4 | 2.52 | 0.758 | 0.0429 | 0.878 | 1.43 | -0.343 | 2.19 | -0.28 | 3.62
5 | GCTCCTAGGTCAACTGATGGTCAGCTAAAGCTCG | 4.73 | 3.62 | 0.561 | 3.01 | 0.879 | 4.1 | 2.53 | 3.46 | 1.21 | 2.51 | 4.98 | 3.97 | -0.903 | 0.266 | 2.06 | 2.28 | -0.577 | 3.53 | -0.186 | 4.35
6 | CGAACTAGGTCAGAACAGGACCGTGAAGGATGAT | 0.998 | 0.352 | -0.566 | 0.148 | -0.568 | 2.94 | 5.07 | 4.33 | 1.63 | 3.44 | 7.33 | 7.06 | 2.11 | 0.843 | 0.797 | 0.0175 | -0.758 | 0.594 | -0.383 | 2.73
7 | TCATGTAGGTAAAGGTGAAAGTCGAACGATATGA | 1.05 | 1.11 | -0.13 | 1.23 | -0.337 | 3.46 | 4.4 | 4.72 | 4.32 | 4.81 | 4.4 | 4.97 | 1.57 | 1.56 | 0.969 | 0.939 | 0.207 | 1.53 | 0.733 | 2.05
8 | TCTGCTAGGTAAACGATGGTCAGCTAATCTGCTA | -0.588 | -0.334 | -0.988 | -0.606 | -1.07 | -0.0928 | -0.293 | 0.636 | 1.68 | 1.22 | 1.06 | 0.192 | -0.37 | -0.397 | -1.72 | -0.369 | -0.821 | -0.233 | -1.63 | -0.0745
